Out of some 65,000 compounds screened, about 640 (0.98%) were called active.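 Rule for the calls: active = inhibition above a set limit, the mean inhibition across every tested compound plus 3 SD (cut at about 29% in these data); inactive = the rest.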 The sample as a whole holds a higher share of actives than the screen did.

By inhibition is commonly meant the relative decrease from the control value, in per cent.

In this test the target is 5-hydroxytryptamine receptor 1E (Homo sapiens) (UniProt P28566). Kind of test: 5-HT1E receptor antagonists, primary screen, cell-based, HTS (AID 571).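 Note: signal is the 460 over 535 nm emission ratio of beta-lactamase substrate; 0% = agonist plus DMSO wells and 100% = wells without agonist.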 The note with it: CHO 5-HT1E Ga15 NFAT-bla reporter, FRET, antagonist; at 6 µM; active compounds read high.
5-hydroxytryptamine receptor 1E (Homo sapiens), sequence (P28566 whole entry, looked up): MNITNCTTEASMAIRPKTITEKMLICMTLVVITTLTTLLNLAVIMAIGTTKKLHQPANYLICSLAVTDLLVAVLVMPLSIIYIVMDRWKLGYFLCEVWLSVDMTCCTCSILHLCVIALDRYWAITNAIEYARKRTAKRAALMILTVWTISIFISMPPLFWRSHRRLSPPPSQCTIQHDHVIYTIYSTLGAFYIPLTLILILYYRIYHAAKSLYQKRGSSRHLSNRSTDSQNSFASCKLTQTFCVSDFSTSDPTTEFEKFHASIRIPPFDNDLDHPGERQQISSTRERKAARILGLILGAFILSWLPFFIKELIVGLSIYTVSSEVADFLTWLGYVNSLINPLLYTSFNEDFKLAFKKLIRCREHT
Take `COc1ccc(-c2nnco2)cc1OC`: the inhibition is 3.01% (inactive).

In the case of `O=C(Nc1ccccc1N1CCCCC1)c1cccc(F)c1`, the inhibition is -0.39% (inactive).

Consider `CCSc1nc(C)nc2c1oc1ccccc12`, for which the inhibition is 10.3% (inactive).

For the compound `COc1cc(-c2nnc(Cn3cc(C(F)(F)F)ccc3=O)o2)cc(OC)c1OC`, the inhibition is 29% (active).

For the compound `COc1ccc(N(CC(=O)NC2CCCCCCC2)S(=O)(=O)c2c(C)nn(C)c2C)cc1`, the inhibition is -13.7% (inactive).

For `Cc1nnc(SCc2cc(=O)[nH]c(N3CCN(Cc4ccccc4)CC3)n2)s1`, the inhibition is -7.09% (inactive).

Take `O=C(CN1CCN(S(=O)(=O)c2ccc(F)cc2)CC1)Nc1ccccc1F`: the inhibition was 2.85% (inactive).

In the case of `COCCNC(=O)C(c1ccc(C)o1)N(Cc1cccs1)C(=O)c1snc(C(N)=O)c1N` (stereo not drawn), the inhibition was -3.57% (inactive).

As to `Nc1nonc1-c1nc2ccccc2n1CCC(=O)O`, the inhibition is 7.28% (inactive).

Regarding `COc1ccc(CSc2nc(N3CCOCC3)c3c(c2C#N)CC(C)(C)OC3)cc1`, the inhibition was -10.9% (inactive).

As for `COc1cccc(-c2nc(S(=O)(=O)c3ccccc3)c(N3CCOCC3)o2)c1`, the inhibition was 19.7% (inactive).

With `COc1ccc2c(c1OC)C(=O)N(c1ncn[nH]1)C2`, the inhibition was -0.04% (inactive).

`COc1ccc(S(=O)(=O)N(C)CC(=O)Nc2ccc3c(c2)OCCO3)cc1OC`: the inhibition is 10.4% (inactive).

For the compound `COCCNC(=O)CN(C(=O)CCC(=O)Nc1cc(C)on1)c1ccc(C)cc1C`, the inhibition is -0.23% (inactive).

As for `CCC(C)NC(=O)N[C@@H](CCSC)C(=O)O` (stereo partly drawn), the inhibition was -2.48% (inactive).

On to `COc1ccc(CCNS(=O)(=O)c2ccc(C(=O)NCc3ccco3)cc2)cc1OC`, for which the inhibition was -13.4% (inactive).

Turning to `COc1cccc(-c2cc3nc4c(c(N5CCC6(CC5)OCCO6)n3n2)CCCC4)c1`, the inhibition is 28.7% (active).

Regarding `CC(NC(=O)c1ccco1)C(=O)Nc1nc(-c2ccccn2)cs1` (stereo not drawn), the inhibition was -4.44% (inactive).

For `COc1cc(C(=O)N(Cc2ccc(N(C)C)cc2)C2CCS(=O)(=O)C2)cc(OC)c1OC` (stereo not drawn), the inhibition was -0.54% (inactive).

`CCOC(=O)N1CCC(NC(=O)CN2C(=O)COc3ccc(C(C)(C)C)cc32)CC1`: the inhibition is -7.21% (inactive).

As for `CCOC(=O)c1c(C)oc2ccc(OCC(=O)N(CC)CC)cc12`, the inhibition is -6.18% (inactive).

As to `COc1ccc(-c2ccc(Nc3ccc(S(=O)(=O)N4CCCC4)cc3)nn2)cc1OC`, the inhibition was 20.8% (inactive).

In the case of `COC(=O)c1ccc(CSc2ccccc2C)o1`, the inhibition was 1.46% (inactive).

Consider `CC12C(=O)N(n3cnnc3)C(=O)C1C1C=CC2C1` (stereo not drawn), for which the inhibition was 8.42% (inactive).

For `O=C(Cn1nnc2ccccc2c1=O)Nc1cc(C(F)(F)F)ccc1N1CCOCC1`, the inhibition is 5.96% (inactive).

`COc1c(C)cccc1C(=O)Nc1cc(Cl)ccc1N1CCOCC1`: the inhibition is 0.53% (inactive).

For `CCCOc1ccccc1C1CC(=O)Nc2cc3c(cc21)OCO3` (stereo not drawn), the inhibition was 52.8% (active).

For the compound `O=c1c2ccccc2nc(CSc2nnnn2-c2ccccc2)n1-c1ccccc1`, the inhibition was -9.14% (inactive).

`CC(C)(C)c1cc(C(=O)NCc2cccnc2)ccn1`: the inhibition was -1.08% (inactive).

For `COc1ccc(CCn2c(NCCCN3CCOCC3)nc3c2c(=O)[nH]c(=O)n3C)cc1`, the inhibition is -6.49% (inactive).

For `Cn1cnc2c1c(=O)n(Cc1c(Cl)cccc1Cl)c(=O)n2C`, the inhibition is 5.12% (inactive).

In the case of `O=C(CSc1nnc(-c2ccncc2)n1C1CCCCC1)Nc1ccccc1`, the inhibition is -9.37% (inactive).

Turning to `CCN(CC(=O)NCc1cccs1)c1nnnn1-c1ccccc1`, the inhibition is 28.8% (active).

As for `Oc1ccc2nc(Cc3ccccc3)[nH]c2c1`, the inhibition is -16.1% (inactive).

On to `CCOc1ccc(Nc2oc(Cc3ccccc3)nc2C#N)cc1`, for which the inhibition is -1.52% (inactive).

With `O=C(CN1C(=O)CSc2ncccc21)N1CCOCC1`, the inhibition is 16.6% (inactive).

Turning to `CCN1CCN(C(=O)c2ccccc2N(C)S(=O)(=O)c2ccc(C)cc2)CC1`, the inhibition was -11.1% (inactive).

As for `CN(C)c1nc(N)nc(CSc2nnnn2-c2cccc3ccccc23)n1`, the inhibition is 30.2% (active).

For `CCC(C)(C)n1nnnc1C(c1cccs1)N1CCN(c2nc3ccccc3s2)CC1` (stereo not drawn), the inhibition was 3.71% (inactive).

On to `COCC(C)n1c(SCc2ccc(C(=O)OC)o2)nc2ccccc2c1=O` (stereo not drawn), for which the inhibition is 24.9% (inactive).

Consider `C/C(CC(O)(/C=N/O)c1ccccc1)=N\O` (stereo not drawn), for which the inhibition is 1.85% (inactive).

On to `CC1(C)CC(=O)C=C(NCCCNC2CCCCC2)C1`, for which the inhibition was 7.98% (inactive).

Take `O=S(=O)(c1ccccc1)N(CC(O)CN1CCCCC1)c1ccccc1` (stereo not drawn): the inhibition was -17.2% (inactive).

`c1ccc(-c2oc3ncnc(N4CCOCC4)c3c2-c2ccccc2)cc1`: the inhibition is -16.4% (inactive).

For the compound `CCOC(=O)N1CCC(NC(=O)Cc2cn(C)c3ccccc23)CC1`, the inhibition is -14.8% (inactive).

Turning to `Cc1ccc(-c2c3c(=O)n(C)c(=O)n(C)c3cn2-n2cnnc2)cc1`, the inhibition was 30.5% (active).

As for `COc1ccc(C(=O)NCCc2ccc(S(N)(=O)=O)cc2)cc1OC`, the inhibition was 12.5% (inactive).

On to `Cc1cccc(-n2c(O)c(C=Nc3ccccc3N)c(=O)[nH]c2=O)c1`, for which the inhibition is -5.35% (inactive).

In the case of `CC1(C)Oc2ccc3ccc(=O)oc3c2/C(=C/NCCO)C1=O`, the inhibition was -8.4% (inactive).

As to `COc1ccccc1-c1nc(C(F)(F)F)c(OC)o1`, the inhibition is -6.75% (inactive).

In the case of `COc1ccc2[nH]c3c(=O)n(Cc4ccco4)cnc3c2c1`, the inhibition is 9.2% (inactive).

Turning to `CCCCCCC(=O)N(O)C1CC(=O)N(c2ccccc2)C1=O` (stereo not drawn), the inhibition is 29% (active).

In the case of `Cc1cc(C)n(-c2ccc(Cl)c(C(=O)O)n2)n1`, the inhibition was 4.5% (inactive).

`Cc1ccc(Nc2cc(=O)n(C3CCCCC3)c(=O)[nH]2)cc1C`: the inhibition is -5.13% (inactive).

For the compound `CCOc1cc(C(=O)N2CCc3cc(OC)c(OC)cc3C2)ccc1OC(F)F`, the inhibition was 90.1% (active).

On to `CCOC(=O)c1sc(NC(=O)CSc2ncccn2)c(C#N)c1C`, for which the inhibition is -1.65% (inactive).

As for `CCC1(C)Cc2c(sc3nc4n(c(=O)c23)CCCS4)CO1` (stereo not drawn), the inhibition is 7.47% (inactive).

For `CCC(=O)Nc1ccc(C(=O)CSc2nnc(CNc3ccc(Cl)cc3)o2)cc1OC`, the inhibition was 1.52% (inactive).

Turning to `COC(=O)C1(S(=O)(=O)C2(C(=O)OC)CCCC2)CCCC1`, the inhibition is -13% (inactive).

As to `O=S(N1CCCCCC1)C12CC3CC(CC(C3)C1)C2` (stereo not drawn), the inhibition is -12.6% (inactive).

Regarding `Cc1ccccc1NC(=O)Cc1nnc(SCC(=O)N2CCN(c3ccccc3)CC2)n1C`, the inhibition was 2.63% (inactive).

`CCOc1ccccc1NC(=O)C1CCC(CNc2c(N3CCOCC3)c(=O)c2=O)CC1` (stereo not drawn): the inhibition was -7.97% (inactive).

Regarding `CCOc1ccccc1C1CC(c2ccc(Cl)cc2)Nc2nc(N)nn21` (stereo not drawn), the inhibition is 4.62% (inactive).

Take `COC(=O)c1c(NC(=O)CSc2nc3c(c(=O)n(C)c(=O)n3C)n2C(C)C)sc(C)c1C`: the inhibition is -1.61% (inactive).

As to `COCCOC(=O)C1=C(C)NC(=O)CC1c1cc2c(cc1Br)OCO2` (stereo not drawn), the inhibition is -1.17% (inactive).

For the compound `O=C(Cn1c(=S)nc2ccccn21)N1CCc2ccccc2C1`, the inhibition is -1.67% (inactive).

Turning to `N#Cc1nc(-c2ccc(OCc3ccccc3)cc2)oc1NCCCN1CCOCC1`, the inhibition is 0.01% (inactive).

In the case of `O=C(Nc1cc(C(F)(F)F)ccc1Cl)c1cc(C2CC2)on1`, the inhibition is -9.73% (inactive).

As for `CCc1nnc(NC(=O)c2nc3nccc(C)n3n2)s1`, the inhibition was -0.48% (inactive).

For `Cc1cc(NCc2ccco2)n2c(nc3ccccc32)c1C#N`, the inhibition is 11.1% (inactive).

Take `COc1ccccc1N1CCN(C(=O)CN(Cc2ccc(Cl)cc2)S(C)(=O)=O)CC1`: the inhibition is -2.25% (inactive).

For the compound `CCOc1cc(CN2CCN(C(=O)CC(C)C)CC2)ccc1OC`, the inhibition is -2.34% (inactive).

Turning to `CCSC(C)CC1C/C(=N/O)c2c(C)noc2C1` (stereo not drawn), the inhibition is 21.4% (inactive).

With `Cc1cc(C)n2nc(C(=O)Oc3ccc4c(c3)OCO4)nc2n1`, the inhibition was -5.31% (inactive).

As for `COC(=O)c1ccc(CSc2nc3ccccc3c(=O)n2-c2cccc(OC)c2)o1`, the inhibition is 39.7% (active).

As for `CC1CCCC(C)N1CCCNC(=O)c1cc2c(=O)n(C)c3ccccc3c2n1C` (stereo not drawn), the inhibition is -8.37% (inactive).

For `COc1ccc(NC(=O)c2c(SC)nsc2SC)cc1`, the inhibition is 3.42% (inactive).

As to `Cc1nn(Cc2ccc(Cl)c(Cl)c2)c(C)c1NC(=O)c1cc(C2CC2)on1`, the inhibition was 34.3% (active).

With `Cc1ccc(-n2ncc3c(=O)[nH]cnc32)c(C)c1`, the inhibition is 13% (inactive).

Consider `CC1CCCC(NC(=O)CSc2nccn2C)C1C` (stereo not drawn), for which the inhibition is 2.04% (inactive).

On to `CCCn1c(C(O)c2ccc(OCC)cc2)nc2ccccc21` (stereo not drawn), for which the inhibition was -10.8% (inactive).

With `CC(=O)C1C(c2ccc(Cl)cc2)NC(=O)NC1(O)C(F)(F)F` (stereo not drawn), the inhibition is 6.15% (inactive).

Consider `O=C(CNC(=O)c1ccc(Cl)cc1Cl)NCC(=O)Nc1ccccc1N1CCOCC1`, for which the inhibition is 5.85% (inactive).

Turning to `Nc1ccc(-c2nnc(-c3ccc(-c4ccccc4)cc3)o2)cc1`, the inhibition is -0.45% (inactive).

As for `COC(=O)Cc1nc2ccccc2[nH]1`, the inhibition was -1.34% (inactive).

As to `COc1cc2c(cc1OC)C(c1ccc(C)o1)CC(=O)N2` (stereo not drawn), the inhibition is 11.3% (inactive).

As for `CCOC(=O)c1ccc(-c2ccc(C(=O)Nc3cccnc3)o2)cc1`, the inhibition was 10.9% (inactive).

`CC1CC(C)CN(CC(=O)Nc2ccc(S(N)(=O)=O)cc2)C1` (stereo not drawn): the inhibition was -5.33% (inactive).

Consider `COC(=O)c1ccc(NC(=O)CSc2nnc(Cc3cccn3C)n2-c2ccc(F)cc2)cc1`, for which the inhibition was -7.1% (inactive).

For the compound `Oc1c(C(c2cccs2)N2CCN(c3ccc(F)cc3)CC2)sc2ncnn12` (stereo not drawn), the inhibition is -14% (inactive).

On to `CCn1c(=O)cc(OCC(=O)NCCCN2CCN(c3cccc(Cl)c3)CC2)c2ccccc21`, for which the inhibition was -1.38% (inactive).

For `O=C(NCc1ccco1)c1cccn2c(=O)c3cc(Br)ccc3nc12`, the inhibition is 11.4% (inactive).

Regarding `Cn1cccc1Cc1nnc(SCC(=O)NCc2ccc3c(c2)OCO3)n1CCc1ccccc1`, the inhibition was -2.19% (inactive).

In the case of `O=C(Nc1cccc(F)c1)c1ccc(S(=O)(=O)N2CCCC2)cc1`, the inhibition is -2.92% (inactive).

In the case of `COc1ccc(C)c(Cn2c(-c3nonc3N)nc3ccccc32)c1`, the inhibition was 33.6% (active).

As to `Cc1cc(Nc2cccc(F)c2)n2ncnc2n1`, the inhibition was -1.52% (inactive).

For `COc1cccc(NC(=O)Cn2cnc3sc(C)c(S(=O)(=O)N4CCN(C)CC4)c3c2=O)c1`, the inhibition is -6.2% (inactive).

Take `Cn1nc(-c2ccc(N3CCOCC3)c(NC(=O)c3ccccc3)c2)c2ccccc2c1=O`: the inhibition is 29.7% (active).

The record behind these values is PubChem BioAssay AID571 (The Scripps Research Institute Molecular Screening Center, 2007).
